# From PubChem BioAssay (EPA / NIEHS)
# Inconclusive results are not listed. The source made the active and inactive calls. How the source made its calls: active means hit-call score of the fitted dose curve at least 0.9, where 1 is the maximum; inconclusive means response in the unintended direction; inactive means score below 0.9.
# Legend:
# [1] = biological target: Nuclear receptor subfamily 1 group I member 2 (Homo sapiens) (UniProt O75469); experiment: NVS_NR_hPXR: NovaScreen (NVS) Nuclear Receptor Binding Assay for human Pregnane X Receptor (PXR) (AID 2283365);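 further: a drop in FRET signal versus DMSO baseline means the compound binds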
# Outline: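 Cell-free TR-FRET binding assay with extracted human PXR protein, read 2 h after dosing. Primary screen run in duplicate at 25 uM, actives followed in concentration series; loss of signal fitted against DMSO baseline.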
# [2] = biological target: Glucocorticoid receptor (Homo sapiens) (UniProt P04150); experiment: NVS_NR_hGR: NovaScreen (NVS) Nuclear Receptor Binding Assay for human Glucocorticoid Receptor (GR) (AID 2283363);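 further: activity is loss of specific radioligand binding signal relative to DMSO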
# Outline: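 Cell-free radioligand binding with extracted receptor protein, read by filter-based scintillation counting 16 hours after dosing. Loss of specific signal versus DMSO baseline was scored. Primary screen ran in duplicate at 25 uM; actives were followed up in concentration series.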
# [3] = system: guinea pig Dopamine Transporter (DAT), gene 100714898; experiment: NVS_TR_gDAT: NovaScreen (NVS) Transporter Assay for guinea pig Dopamine Transporter (DAT) (AID 2283369);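 further: active compounds lower bound radioligand signal relative to DMSO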
# Outline: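 Guinea pig striatal membranes, cell-free radioligand binding with filter-based scintillation counting, read 2 h after dosing. Loss of signal versus DMSO baseline; single-concentration primary (25 uM) then concentration-response up to 50 uM.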
# [4] = biological target: Peroxisome proliferator-activated receptor gamma (Homo sapiens) (UniProt P37231); experiment: NVS_NR_hPPARg: NovaScreen (NVS) Nuclear Receptor Binding Assay for human Peroxisome Proliferator-activated Receptor gamma (PPARg) (AID 2283370)
# Outline: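 Cell-free fluorescence polarization binding to human PPARg protein, read 2 h after dosing. Primary screen in duplicate at 25 uM, actives followed in concentration series; loss of signal relative to DMSO scored.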
# [5] = biological target: human Serotonin Transporter (SERT), SLC6A4 (gene 6532) (UniProt P31645); experiment: NVS_TR_hSERT: NovaScreen (NVS) Transporter Assay for human Serotonin Transporter (SERT) (AID 2283372)
# Outline: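 Radioligand binding to native SERT in human platelet membranes, read by filter-based scintillation counting 1 h after dosing. Primary screen in duplicate at 25 uM; actives followed up in concentration series; loss of signal versus DMSO baseline.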
# Chain of Glucocorticoid receptor (Homo sapiens) (P04150 whole entry, looked up): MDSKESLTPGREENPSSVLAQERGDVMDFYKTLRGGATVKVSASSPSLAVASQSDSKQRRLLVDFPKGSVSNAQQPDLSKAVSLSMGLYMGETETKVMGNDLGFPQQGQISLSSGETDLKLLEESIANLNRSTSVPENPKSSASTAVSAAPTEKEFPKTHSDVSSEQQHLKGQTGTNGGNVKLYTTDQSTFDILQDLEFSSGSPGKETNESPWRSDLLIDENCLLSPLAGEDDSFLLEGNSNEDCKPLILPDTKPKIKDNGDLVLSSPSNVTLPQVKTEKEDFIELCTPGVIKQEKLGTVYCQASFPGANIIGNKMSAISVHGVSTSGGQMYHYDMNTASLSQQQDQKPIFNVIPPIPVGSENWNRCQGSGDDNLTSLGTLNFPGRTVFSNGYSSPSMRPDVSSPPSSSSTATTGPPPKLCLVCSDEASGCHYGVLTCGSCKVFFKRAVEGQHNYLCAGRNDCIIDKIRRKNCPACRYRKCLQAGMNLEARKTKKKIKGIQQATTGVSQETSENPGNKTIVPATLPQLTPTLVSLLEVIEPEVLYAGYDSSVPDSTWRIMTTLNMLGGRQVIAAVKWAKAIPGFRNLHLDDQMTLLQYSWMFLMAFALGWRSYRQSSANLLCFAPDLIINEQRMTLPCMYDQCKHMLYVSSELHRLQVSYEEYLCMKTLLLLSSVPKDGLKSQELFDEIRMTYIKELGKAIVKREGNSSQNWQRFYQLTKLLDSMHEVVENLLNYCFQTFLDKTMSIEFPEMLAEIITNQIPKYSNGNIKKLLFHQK
# Chain of Nuclear receptor subfamily 1 group I member 2 (Homo sapiens) (O75469 whole entry, looked up): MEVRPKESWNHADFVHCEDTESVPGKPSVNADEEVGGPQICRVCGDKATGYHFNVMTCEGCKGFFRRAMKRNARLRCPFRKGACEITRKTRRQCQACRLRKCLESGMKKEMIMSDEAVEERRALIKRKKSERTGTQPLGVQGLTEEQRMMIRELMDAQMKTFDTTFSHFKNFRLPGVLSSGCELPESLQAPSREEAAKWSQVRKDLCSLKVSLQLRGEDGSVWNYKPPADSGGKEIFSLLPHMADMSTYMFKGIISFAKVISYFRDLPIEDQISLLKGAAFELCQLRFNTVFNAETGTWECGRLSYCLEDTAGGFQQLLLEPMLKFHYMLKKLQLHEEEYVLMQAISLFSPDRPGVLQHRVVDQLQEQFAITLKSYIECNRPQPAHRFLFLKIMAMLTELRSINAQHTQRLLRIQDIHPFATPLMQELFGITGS
# Chain of Peroxisome proliferator-activated receptor gamma (Homo sapiens) (P37231 whole entry, looked up): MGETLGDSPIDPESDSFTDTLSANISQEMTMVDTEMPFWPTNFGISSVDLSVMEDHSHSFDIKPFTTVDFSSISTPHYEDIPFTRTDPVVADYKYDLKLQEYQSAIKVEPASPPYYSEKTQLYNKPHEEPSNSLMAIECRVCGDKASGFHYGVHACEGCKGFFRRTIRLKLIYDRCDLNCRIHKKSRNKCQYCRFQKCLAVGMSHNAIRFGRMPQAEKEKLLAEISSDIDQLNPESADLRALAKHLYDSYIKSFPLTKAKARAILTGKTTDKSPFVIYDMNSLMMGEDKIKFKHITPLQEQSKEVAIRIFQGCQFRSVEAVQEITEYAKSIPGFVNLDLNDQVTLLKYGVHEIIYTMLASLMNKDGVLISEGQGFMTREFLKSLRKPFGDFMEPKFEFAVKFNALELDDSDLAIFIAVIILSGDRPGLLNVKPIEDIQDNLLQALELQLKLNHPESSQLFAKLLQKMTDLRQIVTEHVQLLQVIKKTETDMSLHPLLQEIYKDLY
# Chain of human Serotonin Transporter (SERT), SLC6A4 (gene 6532) (P31645 whole entry, looked up): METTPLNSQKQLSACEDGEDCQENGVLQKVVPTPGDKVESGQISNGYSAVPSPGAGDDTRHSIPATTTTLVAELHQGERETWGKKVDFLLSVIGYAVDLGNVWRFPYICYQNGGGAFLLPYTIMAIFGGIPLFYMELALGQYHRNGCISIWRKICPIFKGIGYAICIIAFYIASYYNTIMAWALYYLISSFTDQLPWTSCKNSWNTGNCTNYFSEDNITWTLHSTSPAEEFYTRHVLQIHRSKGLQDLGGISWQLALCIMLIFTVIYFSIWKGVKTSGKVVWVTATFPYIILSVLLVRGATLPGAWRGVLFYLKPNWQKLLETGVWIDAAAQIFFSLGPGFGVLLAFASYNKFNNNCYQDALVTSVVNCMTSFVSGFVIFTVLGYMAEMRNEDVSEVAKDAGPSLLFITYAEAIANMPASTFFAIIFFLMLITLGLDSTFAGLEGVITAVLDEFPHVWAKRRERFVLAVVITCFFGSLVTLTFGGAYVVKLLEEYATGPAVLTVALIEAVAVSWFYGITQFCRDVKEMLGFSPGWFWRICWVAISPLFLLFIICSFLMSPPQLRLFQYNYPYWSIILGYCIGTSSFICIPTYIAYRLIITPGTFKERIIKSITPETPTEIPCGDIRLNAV
smiles,measurement,setting,value
CCCCC(CC)COC(=O)c1ccc(C(=O)OCC(CC)CCCC)c(C(=O)OCC(CC)CCCC)c1 (stereo not drawn),outcome,[1],inactive
CN(C)[C@@H]1C(=O)C(C(N)=O)=C(O)[C@@]2(O)C(=O)C3=C(O)c4c(O)cccc4[C@@](C)(O)[C@H]3C[C@@H]12,AC50,[2],15.9 µM (active)
O=C(Oc1ccc(Br)cc1)N1CCN2CCC1CC2,AC50,[3],7.13 µM (active)
same,outcome,[4],inactive
same,AC50,[5],1.91 µM (active)
C[N+](C)(C)CC1CO1 (stereo not drawn),outcome,[1],inactive
Oc1ccc2ccc3cccc4ccc1c2c34,AC50,[2],4.96 µM (active)
Cc1cccc(N)c1N,AC50,[4],0.00229 µM (active)
